# Source: PubChem
# Shown are actives, neighbours in structure and some others; about 2.3% of the full set was active somewhere.
# SENP6 inh = SENP6 protease inhibitors, primary screen, biochemical, luminescence, uHTS. inhibition, % at 10 µM. actives 1.8% (n = 330,000). Recombinant SENP6 catalytic domain, aminoluciferin luminescence. Sentrin-specific protease 6 (Homo sapiens), Q9GZR1;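 active = inhibition above about 50% at the single tested dose, limit read from the data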;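 note: plate controls were DMSO wells with enzyme for no effect and DMSO wells lacking enzyme for full effect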
# Target sequence (Q9GZR1 628-1112 limits assumed): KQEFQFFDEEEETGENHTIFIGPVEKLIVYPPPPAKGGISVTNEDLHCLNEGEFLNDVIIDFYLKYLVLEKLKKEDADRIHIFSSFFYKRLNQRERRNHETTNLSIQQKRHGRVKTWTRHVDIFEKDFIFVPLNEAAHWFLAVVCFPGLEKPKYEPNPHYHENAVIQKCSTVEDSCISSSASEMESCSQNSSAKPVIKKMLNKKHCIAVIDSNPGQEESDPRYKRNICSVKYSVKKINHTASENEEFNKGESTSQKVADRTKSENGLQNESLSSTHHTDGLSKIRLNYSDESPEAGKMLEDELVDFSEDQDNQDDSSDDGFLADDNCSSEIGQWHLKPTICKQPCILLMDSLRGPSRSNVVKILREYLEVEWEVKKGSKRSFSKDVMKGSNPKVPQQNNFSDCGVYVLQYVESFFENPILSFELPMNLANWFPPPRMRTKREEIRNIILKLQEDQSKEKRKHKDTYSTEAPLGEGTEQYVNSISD
# SENP8 block-1 = human SENP8 protease inhibitors, primary screen, biochemical, fluorescence, Nedd8 protein substrate, uHTS; AID 602440, 2012; actives 0.64% (n = 360,000); inhibition, % at 20 µM; recombinant SENP8; Sentrin-specific protease 8 (Homo sapiens), Q96LD8; in the data active = inhibition mostly above about 40%, no sharp cut-off; inactive = mostly below about 27%
# HSP90 refold inh = HSP90 inhibitors, primary screen, cell lysate, luminescence. Heat shock protein HSP 90 (rabbit reticulocyte lysate; luciferase refolding). Rabbit reticulocyte lysate, luciferase refolding luminescence, 3 h. inhibition, % at 5.6 µM. AID 1789, 2009. actives 0.91% (n = 290,000);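 active = inhibition above the screen-wide mean plus 3 SD, computed separately per campaign, cut at about 16% in these data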;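 note: 0% = DMSO wells and 100% = 60 µM geldanamycin wells; inhibitors lower the luminescence because luciferase stays unfolded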
# LGR2 inh = inhibitors of bursicon-induced LGR2 CRE-luciferase signal, primary screen, cell-based, HEK293, CRE-luciferase reporter, bursicon stimulation; Drosophila bursicon receptor LGR2 (rickets); bursicon-stimulated, 4 h; actives 0.35% (n = 380,000); inhibition, % at 9.99 µM;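 active = drop in luminescence signal, shown as inhibition above about 50% in the replicate tests, limit read from the data, passing the limit was not always enough; inconclusive = probably only some replicates passing the limit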;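 note: agonist challenge used bursicon conditioned medium at about half maximal strength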
# SENP8 block-2 = SENP8 protease inhibitors, primary screen, biochemical, luminescence. Sentrin-specific protease 8 (Homo sapiens), Q96LD8. purified SENP8, Z-RLRGG-aminoluciferin cleavage. inhibition, % at 10 µM. actives 1.2% (n = 330,000). AID 2540, 2010; in the data active = inhibition above about 50%
# SENP7 inh = SENP7 protease inhibitors, primary screen, biochemical, luminescence, uHTS; Sentrin-specific protease 7 (Homo sapiens), Q9BQF6; recombinant SENP7, Z-RLRGG-aminoluciferin luminescence, 40 min; inhibition, % at 5 µM; actives 1.5% (n = 330,000); AID 434973, 2010;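 active = inhibition above about 50% at the single test dose, limit read from the data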;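 note: plate controls were DMSO with enzyme for no effect and no enzyme buffer wells for full effect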
# The depositor's hits bear a star; ? = inconclusive; · = no result given.
SMILES,SENP6 inh,SENP8 block-1,HSP90 refold inh,LGR2 inh,SENP8 block-2,SENP7 inh
CCOC(=O)c1ccc(N=c2sc(C(=O)OC)cc(=O)n2-c2ccc(C(=O)OCC)cc2)cc1,13.0,11.7,3.4,57.7*,9.1,3.6
O=C(N=C1c2ccccc2CN1c1ccc(F)c(Cl)c1)c1cccnc1Cl,65.6*,·,1.2,-18.0,62.1*,60.7*
O=C(NNc1ccc([N+](=O)[O-])cn1)Nc1ccc(N=Nc2ccccc2)cc1,·,48.1*,·,-19.2,·,·
O=c1c(Cl)c(Cl)cnn1Cc1nnc(-c2ccc(Cl)cc2)o1,·,-33.0,5.0,103.9*,·,·
C#CCn1cc(C=C2C(=O)c3ccccc3C2=O)c2ccccc21,·,37.5*,1.8,27.0,·,·
CCOC(=O)N(O)c1ccc(C=Cc2ccccc2)cc1,·,-382.4,·,67.0*,·,·
Cc1noc(C)c1S(=O)(=O)N(C)C[C@H]1Oc2ccc(NS(=O)(=O)c3ccccc3)cc2CC(=O)N([C@@H](C)CO)C[C@H]1C,·,·,·,18.5,·,·
COc1ccc(C(=O)/C=C/C(=O)N(CC(=O)NC2CCCCC2)CC2CCCO2)c(O)c1 (stereo not drawn),-1.7,-12.8,3.8,104.1*,5.0,-0.8
CC(C)Cn1[nH]c2c3c(ccc2c1=O)C(=O)c1ccccc1C3=O,26.5,42.7*,-1.2,·,7.2,6.7
N#Cc1c(N)nc(N)nc1Nc1ccc(Br)cc1,59.9*,12.5,0.1,-139.6,22.4,36.2
Oc1cc2c(cc1O)C1c3ccc(O)c(O)c3OCC1(O)C2 (stereo not drawn),4.5,69.2*,-0.7,13.5,2.0,9.7
O=C(Oc1ccc(Cl)c2cccnc12)c1cccc([N+](=O)[O-])c1,-3.3,21.2,-2.7,-1.0,3.6,1.7
COc1ccc2[nH]c(C(=O)NCc3ccccc3)cc2c1,2.6,-369.7,3.4,3.4,-5.0,1.9
C[C@@H]1CN([C@H](C)CO)S(=O)(=O)c2ccc(/C=C/c3ccccc3)cc2O[C@H]1CN(C)C(=O)C1CC1,·,·,·,-5.6,·,·
COc1ccccc1C#Cc1ccc([C@H]2[C@H](C#N)N(C(=O)C3CCCC3)[C@H]2CO)cc1,·,·,·,79.8*,·,·
O=C(Nc1nc2ccc([N+](=O)[O-])cc2s1)c1ccco1,82.6*,·,-3.7,·,74.7*,40.3
Cc1ccccc1/C=C/C(=O)c1ccc([N+](=O)[O-])o1,-17.4,·,·,92.0*,-7.6,11.2
CCN(C(=O)C(C)N1C(=O)/C(=C/c2ccco2)SC1=S)C1CCS(=O)(=O)C1 (stereo not drawn),13.9,48.0*,8.2,12.7,10.9,1.0
COc1ccccc1N1CCN(C(=O)CSc2ncccc2-c2nc3ccccc3[nH]2)CC1,-6.3,-278.1,22.2*,13.0,0.4,1.4
C[C@@H]1CN([C@H](C)CO)C(=O)c2cc(C#C[C@@H](C)O)cnc2O[C@H]1CN(C)Cc1cccc(F)c1,·,·,·,9.9,·,·
COc1ccc(NC(=O)N(C)C[C@@H]2Oc3ccc(NS(=O)(=O)c4ccccc4)cc3CC(=O)N([C@H](C)CO)C[C@@H]2C)cc1,·,·,·,6.4,·,·
CC(C)N1C(=O)/C(=C\c2nc3ccccc3c(=O)[nH]2)c2ccccc21,·,10.9,5.8,97.8*,·,·
CC(C)NC(=O)N[C@@H]1C=C[C@H](CC(=O)NCCCN(C)C)O[C@@H]1CO,·,·,·,6.7,·,·
Fc1ccccc1N=C1NN=C(c2ccccc2)CS1,-19.4,-28.1,8.4,-1.3,11.4,-0.4
CN(C)c1ccc([N+](=O)[O-])cc1C(=O)O,-7.3,7.8,-1.1,-0.5,-5.5,-5.6
O=C(Nc1cccnc1)c1ccc(-c2ccc(Cl)cc2)o1,-20.1,4.2,-3.9,4.4,-6.3,5.1
COc1ccc(/C=C/C(=O)O/N=C(\N)c2ccccn2)cc1OC,4.7,-112.5,·,-60.6,-9.0,13.1
O=C1c2cc(CO)cc(O)c2C(=O)c2c(O[C@@H]3OC(CO)[C@@H](O)[C@@H](O)[C@@H]3O)cccc21 (stereo partly drawn),8.1,54.0*,·,1.8,-4.9,-1.2
Cc1nc2c(-c3ccc(F)cc3)c(C)nn2c(C)c1CCC(=O)Nc1ccccc1,60.9*,-20.1,-7.6,-5.9,2.8,6.0
CCN(C(=O)CCN1C(=O)/C(=C/c2ccccc2)SC1=S)C1CCS(=O)(=O)C1 (stereo not drawn),3.0,31.1,3.9,58.6*,0.5,-1.3
